Sampled rows, rich in hits. Any-hit rate of the full collection: about 2.8%.
D3 antag – antagonists of human D3 dopamine receptor. P35462. D3R cells, DiscoveRx beta-arrestin luminescence, antagonist mode; active compounds read low. max response, negative = inhibition, %. 2.5% of 360,000 active. AID 652054; in the data active = max response below about -50%; inconclusive = no clear call, values can overlap the other calls
Target sequence (P35462 whole entry, looked up): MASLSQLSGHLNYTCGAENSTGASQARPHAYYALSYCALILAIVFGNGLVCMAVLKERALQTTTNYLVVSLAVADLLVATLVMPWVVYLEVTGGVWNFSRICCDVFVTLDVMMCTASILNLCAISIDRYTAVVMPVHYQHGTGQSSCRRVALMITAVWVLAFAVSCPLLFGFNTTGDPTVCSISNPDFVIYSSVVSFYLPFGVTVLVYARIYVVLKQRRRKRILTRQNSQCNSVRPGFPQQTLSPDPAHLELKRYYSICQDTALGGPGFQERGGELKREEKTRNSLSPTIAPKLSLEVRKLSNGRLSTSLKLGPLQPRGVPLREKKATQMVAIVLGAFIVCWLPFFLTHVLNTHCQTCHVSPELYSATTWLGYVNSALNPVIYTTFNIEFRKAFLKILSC
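Cells plated overnight at 1500 cells/well, then exposed to library compounds with dopamine controls for 90 minutes at 37 degrees C. DiscoveRx reagent added for 30–60 minutes at room temperature; luminescence read, quantitative HTS format.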
RGS4 inhibitor – blocks human RGS4-accelerated GTP hydrolysis. AID 504845. Potency, µM (highest dose often 114 µM), actives largely listed as inhibitors. 0.039% of 390,000 active. Transcreener GDP fluorescence polarization, RGS4-accelerated GTP hydrolysis; active = well fitted inhibition curve with a large enough effect; inconclusive = small, poorly fitted or top-dose-only effect; inactive = no such curve, though single readings can be large or run the other way; note: nearly all actives have a fitted effect of over 75% in size
Target sequence (P49798 whole entry, looked up): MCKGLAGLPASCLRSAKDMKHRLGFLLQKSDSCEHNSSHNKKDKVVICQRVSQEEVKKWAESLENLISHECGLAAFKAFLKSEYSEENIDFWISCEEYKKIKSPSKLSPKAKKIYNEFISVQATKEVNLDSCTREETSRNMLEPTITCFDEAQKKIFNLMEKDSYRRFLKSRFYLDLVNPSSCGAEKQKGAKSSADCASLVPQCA
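MLSMR compounds (23 nl, pin-transferred) preincubated 10 min at room temperature with a 500nM (2x) first reagent, then RGS4 at 900nM (2x) plus Transcreener GDP mix added; fluorescence polarization (620/688 nm) read before and after 90 min at 30 °C.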
PI4K2A inh – PI4K2A (human) kinase inhibition. activity change, negative = inhibition, % at 76.9 µM. purified PI4K2A, ADP-Glo luminescence, 1 h; active compounds read low. 0.13% of 420,000 active; in the data active = activity change below about -50%; inconclusive = mostly about -30% to -49%
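PI4K2A activity was measured by ADP-Glo luminescence: enzyme (4 ug/mL stock) and phosphatidylinositol (1.2 mM stock) in Tris pH 7.5/MgCl2/EGTA/Triton X-100 buffer were reacted with ATP (300 microM stock) for one hour at ambient temperature.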
LDHA inh – LDHA (human) enzyme inhibition. activity change, % (values are at about 110 or 230 µM). AID 1347041. P00338. purified LDHA, NADH/diaphorase-resazurin fluorescence; active compounds read low. 0.15% of 480,000 active; in the data active = activity change below about -30%; inconclusive = mostly about -25% to -30%
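Resorufin fluorescence (ex540/em590), read at 0 and 20 min after diaphorase/resazurin addition, reports the NADH left after a 5 min room-temperature reaction of 2 nM human LDH5 with 0.06 mM NADH and 0.2 mM pyruvate.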
pAkt inh – blocks phosphorylation of Akt | Neuro2A IGF-stimulated pAkt S473 HTRF, 20 min; active compounds read low | activity change, % for hits at 50 µM | 0.32% of 360,000 active; in the data active = activity change below about -80%; inconclusive = mostly about -51% to -80%
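Neuro2A cells in DMEM with 0.5% FBS, overnight at 37 deg C, given compound at single 50 µM final, then IGF (6 nM final) for 20 min at 37 deg C. Lysed; phospho-Akt Ser473 by HTRF after 24 h, 665/615 ratio.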
D3 ag – agonists of human D3 dopamine receptor; AID 652048; P35462; 0.58% of 410,000 active; D3R DiscoveRx beta-arrestin cells, luminescence, 90 min; max activation, %; in the data active = max activation above about 30%
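Agonist mode: compounds and dopamine controls were applied to plated cells for 90 min at 37 degrees C after an overnight attachment at 1500 cells/well. Luminescent read-out followed 30 - 60 minutes at room temperature with DiscoveRx detection reagent.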
Numbers stand for hits; . = inactive; ? = inconclusive; / = no result shown; ! = a repeat was not active; [ ] = dose if it differs, or a comment.

SMILES	D3 antag	RGS4 inhibitor	PI4K2A inh	LDHA inh	pAkt inh	D3 ag
O=C(CCN1CCN(c2ccccc2)CC1)Nc1ccc(OCc2ccccc2)cc1	.	.	.	.	.	35
Cc1cnc(CNC(=O)c2ccc3sc([C@@H]4O[C@H](CO)[C@H](O)[C@H](O)[C@H]4O)nc3c2)cn1	-50	/	.	.	.	.
COc1ccc(C(=O)/C(=C\c2ccco2)N2C=CC=CC2=C(C#N)C#N)cc1	-64.6	?	.	.	.	.
O=C1CC(=O)N(CCc2ccccc2)C(=O)N1CCc1ccccc1	.	?	-65.0	.	.	.
Cc1ccc(NC(=S)NCCCO)c(C)c1	/	/	/	.	/	/
CCN1CCN(C(=O)Cn2c(=O)sc3ccccc32)CC1	-98	.	.	.	.	.
COC(=O)C1=C(c2ccccc2)c2cc(Cl)ccc2S(=O)(=O)N1CC(=O)Nc1cccc(C)c1	/	/	/	.	/	/
O=C(CCCSc1ccccc1)Nc1nc(-c2ccccn2)cs1	.	?	.	.	-106%	.
CCN1CCC(N(Cc2ccco2)C(=O)Nc2cc(Cl)ccc2C(=O)OC)CC1	/	/	/	.	/	/
S=c1[nH]nc(-c2cccnc2)n1Cc1ccccc1	-52.9	.	.	.	.	.
COc1ccc(CCNC(=O)CC2SC(=NCc3ccccc3OC)NC2=O)cc1 (configuration not stated)	.	.	.	.	.	.
CCCCN1CCN(C(=O)c2cc(-c3ccncc3)nc3c(C)c(C)ccc23)CC1	/	/	/	.	/	/
CCC1Nc2ncnc(N3CCOCC3)c2N(Cc2ccc(Cl)cc2)C1=O (configuration not stated)	.	.	.	.	.	.
CCOC(=O)C(C#N)C1(Cc2ccccc2)CCOC(C)(C)C1 (configuration not stated)	/	/	/	.	/	/
COCCCNCCCOc1ccc(Cl)cc1Br	?	.	.	.	/	.
O=C1C2Sc3[nH]c(=O)sc3C(c3ccccc3)C2C(=O)N1c1ccccc1 (configuration not stated)	-66.3	.	.	.	.	.
CCOC(=O)NC(CNC(=O)C(C)OCc1ccccc1)CC(C)C (configuration not stated)	/	/	/	.	/	/
Clc1cccc(/C=N/Nc2nc(Cl)nc3ccccc23)c1	-60.3	.	.	.	.	.
CCOC(=O)c1ccc(NC(=O)Cn2nnc(-c3ccccc3C)n2)cc1	.	.	.	.	.	.
Cc1ccc(NC(=S)NCc2cccn2C)cc1	.	.	.	.	.	32
CCc1ccc(C(=O)N(CC)CC)o1	/	/	/	.	/	/
CC(=O)Nc1ccc(/C=N/Nc2ccc(S(N)(=O)=O)cc2[N+](=O)[O-])cc1	/	/	/	.	/	/
Cn1c(=N)n(CC(=O)c2ccccc2)c2ccccc21	.	.	.	.	.	.
Cc1ccc(S(=O)(=O)NCc2cn3c(C)csc3n2)cc1	.	.	.	.	.	.
Cc1ccc(Cl)cc1NC(=S)N/N=C/c1cccc2ccccc12	-53.0	.	.	.	.	.
SMILES	D3 antag	RGS4 inhibitor	PI4K2A inh	LDHA inh	pAkt inh	D3 ag
COc1cc(-c2cc3nc(NCc4ccco4)ccn3n2)cc(OC)c1OC	-74.7	/	.	.	.	.
Cc1ccc2nc(-c3ccccc3)cc(C(=O)N3CCN(c4ccccc4O)CC3)c2c1	.	.	.	.	.	31.4
COc1ccc([N+](=O)[O-])cc1NC(=O)CCCOc1ccccc1	.	.	.	.	.	.
CCC(C#CCN1CCCCC1)(CC)OCCC#N	-56	.	.	.	.	.
COc1ccc(-c2cc([N+](=O)[O-])ccc2OCC(=O)N(C)CC(=O)Nc2ccc(C)cc2)cc1	?	.	.	.	.	.
Cc1ccc(OCCN2CCN(C(=O)CCC(=O)Nc3nnc(C)s3)CC2)cc1	.	.	.	.	.	37
CCOC(=O)C1=CN(Cc2cccc(I)c2)S(=O)(=O)N(C)C1C (configuration not stated)	-67	.	.	.	.	.
CCCNC(=O)NC1=C(C#N)C(C)(C)Cc2ccccc21	/	/	/	.	/	/
Cc1ccc(NS(=O)(=O)c2ccc3oc(=O)ccc3c2)c(C)c1	/	/	/	.	/	/
COc1cccc(CN2CCN(C3CCN(c4ccccc4C)CC3)CC2CCO)c1 (configuration not stated)	-60	.	.	.	.	.
CCNS(=O)(=O)c1ccc(C)c(C(=O)NCc2coc(-c3cccs3)n2)c1	/	/	/	.	/	/
Nn1cnnc1N/N=C/c1ccc(F)cc1	?	.	?	.	.	.
CC(CCN1CCN(c2ccccc2)CC1)c1ccccc1 (configuration not stated)	-102	.	.	.	.	.
Cc1oc2ncnc(N3CCC(C(=O)Nc4ccc(Cl)cc4F)CC3)c2c1C	/	/	/	.	/	/
O=C(Nc1c(-c2ccc3c(c2)OCO3)[nH][nH]c1=O)c1ccccc1	-91.9	/	-59.9	.	.	.
COc1ccccc1C(c1nnnn1Cc1ccccc1)N1CCN(C2CCCC2)CC1 (configuration not stated)	-58.5	.[11.4 µM]	.	.	.	.
O=C(NCCN1CCN(c2ccccc2F)CC1)C1CCCN(S(=O)(=O)c2cnc[nH]2)C1 (configuration not stated)	-55.9	.	.	.	.	.
CC(C)(C)c1ccccc1NC(=O)CCC(=O)O	/	/	/	.	/	/
COc1ccc(OC)c(NC(=O)COC(=O)c2cc(S(=O)(=O)N3CCOCC3)ccc2F)c1	/	/	/	.	/	/
CC1CCN(CC(O)CN2c3ccccc3Sc3ccccc32)CC1 (configuration not stated)	-103	.	.	.	.	.
Cc1cc(F)ccc1-c1cc(C(=O)NCc2cccc(C(F)(F)F)c2)[nH]n1	.	/	.	.	.	.
Cc1cc(OCCCCNC(C)C)cc(C(C)C)c1	-69.0	.	.	.	.	.
CCCCN(C)C(=O)c1[nH]c(C(F)(F)F)nc1-c1ccccc1	.	/	.	.	.	.
COC(=O)c1ccccc1SCC(=O)C12CC3CC(CC(C3)C1)C2	/	/	/	.	/	/
Cc1cc(C)c2c(-n3cccc3)c(C(=O)O)sc2n1	.	.	.	.	?	.
COc1cc(C(=O)Nc2cnc3ccccc3c2)ccc1C	/	/	/	.	/	/
CC[C@@H](C(=O)[C@@H](C)[C@@H](O)[C@H](C)CCc1ccc(C)c(O)c1C(=O)O)[C@H]1O[C@](CC)([C@H]2CC[C@](O)(CC)[C@H](C)O2)C[C@@H]1C	.	.	.	.	.	208
Cc1cnc2c3c(cc(Cl)c2c1)-c1ccccc1S(=O)(=O)N3	/	.	/	.	/	/
N#Cc1c(-c2ccccc2)ccn(Cc2ccccc2Cl)c1=O	-50.7	.	.	.	.	.
Cn1nnc(NC(=S)NC(=O)Cc2ccccc2)n1	-64	.	.	.	.	.
